# Assay results reported in PubChem BioAssay AID1851 (National Center for Advancing Translational Sciences (NCATS), 2009).
# Screen size: about 16,000 compounds; about 4,000 (25%) were called active. About 26% were inconclusive and are not listed. Calls follow the shape of the dose curve; as a rule, active = well fitted curve in the direction sought with a large enough effect; inconclusive = small, poorly fitted or top-dose-only effect, or effect the other way; inactive = no such curve, though single readings can be large or run the other way. A selection follows. Peptide text beside a SMILES is read from it. * marks the point of attachment. Cbz = O=C(OCc1ccccc1)*
# Biological target: Cytochrome P450 2C9 (Homo sapiens) (UniProt P11712)
# Sequence (P11712 whole entry, looked up): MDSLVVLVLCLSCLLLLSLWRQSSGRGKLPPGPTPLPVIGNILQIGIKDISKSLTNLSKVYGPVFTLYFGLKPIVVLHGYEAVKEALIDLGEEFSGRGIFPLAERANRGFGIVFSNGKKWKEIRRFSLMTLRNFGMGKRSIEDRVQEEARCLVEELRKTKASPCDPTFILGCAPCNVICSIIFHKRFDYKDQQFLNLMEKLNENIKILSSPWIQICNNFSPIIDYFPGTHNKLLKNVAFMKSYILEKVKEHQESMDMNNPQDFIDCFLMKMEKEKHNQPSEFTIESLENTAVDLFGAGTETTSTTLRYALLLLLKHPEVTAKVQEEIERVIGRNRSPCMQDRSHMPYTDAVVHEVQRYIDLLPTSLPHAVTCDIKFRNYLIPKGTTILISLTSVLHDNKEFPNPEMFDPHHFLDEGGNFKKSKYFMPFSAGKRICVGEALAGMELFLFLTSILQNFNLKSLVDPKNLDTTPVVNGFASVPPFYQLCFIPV
# Assay: Cytochrome panel assay with activity outcomes
# Settings: recombinant CYP, pro-luciferin dealkylation, luminescence, p450-cyp2c9; series mostly up to 57.1 µM
# % is scaled to controls: 0 for no effect and ±100 for the full control effect.
SMILES,AC50,"activity, negative = inhibition"
CN[C@]1(C)[C@H]2CC[C@@H](C2)C1(C)C,inactive,–
COc1ccc2[nH]cc(CCNc3ccnc(-c4ccccc4C(F)(F)F)n3)c2c1,–,-28.2% [at 2.29 µM] (inactive)
c1ccc2cc(C3=NCCN3)ncc2c1,inactive,–
O=C1C[C@@H](O)[C@@H](O)[C@H]2[C@@H]3C(=O)N(Cc4ccccc4)C(=O)[C@@H]3CC[C@H]12,–,-2.13% [at 11.4 µM] (inactive)
COC(=O)CCC(NC(=O)OCc1ccccc1)C(=O)NC(CC(C)C)C(=O)OC (centres undefined) (Cbz-Glu(OMe)-Leu-OMe; configuration not given here),0.355 µM (active),–
NCCNS(=O)(=O)c1cccc2cnccc12,inactive,–
CO[C@@H](NC(N)=O)C(=O)O,–,25.8% [at 11.4 µM] (inactive)
CNC(=O)c1sc(-c2cccnc2)nc1C,inactive,–
COc1ccc(NC(=O)N2CC[C@@]3(CCCN(C(=O)c4cc(C(F)(F)F)cc(C(F)(F)F)c4)C3)C2)cc1,inactive,–
Cc1cc(Cl)ccc1OCC(=O)NCc1ccncc1,0.794 µM (active),–
O=C1c2ccccc2S(=O)(=O)N1CCCCN1CCN(c2ncccn2)CC1,inactive,–
Cc1ccc(CS(=O)(=O)CCC(=O)NCCN2CCCC2)cc1,inactive,–
Cc1cc(=O)[nH]c2c1c(C)nn2C1CCOC(C)(C)C1 (centres undefined),inactive,–
C#CCN(C)CCCOc1ccc(Cl)cc1Cl,inactive,–
O=C(Oc1oc(-c2ccco2)nc1C=Nc1ccc(Cl)cc1)c1ccco1,inactive,–
COc1c(/C=N/Nc2ccc([N+](=O)[O-])cc2[N+](=O)[O-])c(C)nn1-c1ccccc1,20 µM (active),–
CCNC(=O)c1ccc(-n2nc(C)cc2-c2ccccc2)cc1,7.94 µM (active),–
O=C(Nc1ccc(Cl)cc1Cl)c1cccc(N2C(=O)C=CC2=O)c1,11.2 µM (active),–
Cc1cc([N+](=O)[O-])c(C)c(Br)c1C,–,20.3% [at 11.4 µM] (inactive)
Cc1ccc(SC(C)C(=O)NCc2cccnc2)cc1 (centres undefined),8.91 µM (active),–
O=C(c1cccc(F)c1)N1CCC[C@@]2(CCN(Cc3nccs3)C2)C1,10 µM (active),–
CCn1cc(C(=O)O)c(=O)c2cc3c(cc21)OCO3,inactive,–
COc1ccc2cc3cc(C(=O)NCc4ccccn4)oc3nc2c1,inactive,–

SMILES,AC50,"activity, negative = inhibition"
O=C(O)c1cccc(OCCO)c1,–,-19% [at 11.4 µM] (inactive)
N#Cc1ccc(-c2ccccc2)nc1SCC(=O)c1cccc(Cl)c1,2 µM (active),–
CN(C)CCNC(=S)Nc1cccc(Cl)c1,inactive,–
Oc1cc2c(c(Cl)c1O)CCNC[C@H]2c1ccccc1,inactive,–
O=C(O)CN(CCN(CC(=O)O)CC(=O)O)CCN(CC(=O)O)CC(=O)O,inactive,–
CN1C(=O)/C(=N\OC(=O)c2cccc3ccccc23)c2ccccc21,2.82 µM (active),–
CC(CO)Nc1nc(SCc2ccccc2)nc2sc3c(c12)CCC3 (centres undefined),4.47 µM (active),–
Cc1nnc(SCC2=C(C(=O)O)N3C(=O)[C@@H](NC(=O)Cn4cnnn4)[C@@H]3SC2)s1,inactive,–
CC(C)(C)N1C(=O)[C@H]2[C@H]3[C@H](O)[C@H](O)C/C(=N/NC(=O)OCc4ccccc4)[C@H]3CC[C@@H]2C1=O,–,16% [at 11.4 µM] (inactive)
CCOc1ccccc1Nc1nc(-c2sc(NC(=O)c3ccccc3)nc2C)cs1,2.51 µM (active),–
c1ccc2cc(NCNc3ccc4ccccc4c3)ccc2c1,3.98 µM (active),–
c1ccc(CCNc2ccccn2)nc1,–,-7.63% [at 11.4 µM] (inactive)
CCCCCCCCCn1cc(C(C)=O)c(=O)[nH]c1=O,inactive,–
Cc1ccc(N=CC2=C(O)CC(c3ccco3)CC2=O)cc1 (centres undefined),8.91 µM (active),–
COc1cccc(Nc2nc(-c3ccc(O)cc3)cs2)c1,3.98 µM (active),–
COc1ccc(C(OCCN2CCC[C@@H](C(=O)O)C2)(c2ccc(OC)cc2)c2ccc(OC)cc2)cc1,inactive,–
Brc1ccc(-c2nnc(-c3ccccc3)c(N3CCSCC3)n2)cc1,10 µM (active),–
c1ccc(CNc2ncnc3ccc(-c4cccnc4)cc23)cc1,–,8.31% [at 2.29 µM] (inactive)
C#CCCCCCCCCCCCCCCCC(=O)O,12.6 µM (active),–
NS(=O)(=O)c1ccc(NC(=O)Nc2cccc3ccccc23)cc1,–,-9.47% [at 11.4 µM] (inactive)
Cn1c(=O)c2[nH]c(SCc3ccccn3)nc2n(C)c1=S,3.16 µM (active),–
COC(=O)C(CC(C)C)NC(=O)C(N)Cc1ccccc1 (stereo not drawn) (H-Phe-Leu-OMe; configuration not given here),inactive,–
CCCCCOc1ccc(OC(=O)c2ccncc2)cc1,2.82 µM (active),–

SMILES,AC50,"activity, negative = inhibition"
CC1(C)S[C@@H]2[C@H](NC(=O)[C@H](C(=O)O)c3ccsc3)C(=O)N2[C@H]1C(=O)O,–,27.8% [at 25.6 µM] (inactive)
CC(C)NC(=O)N1CC2(CCN(C(=O)c3cc(C(F)(F)F)cc(C(F)(F)F)c3)CC2)C1,inactive,–
CC(C)=NOCc1cccc(-c2cc(-c3ccccc3)no2)c1,3.98 µM (active),–
CC(=O)c1cccc(NS(=O)(=O)c2ccc(N/C=C\C(=O)c3ccc(F)cc3)cc2)c1,2.82 µM (active),–
CCNc1ncc2nc(-c3ccc(F)cc3)c(=O)n(CCOC)c2n1,inactive,–
COc1ccc(NC(=O)N2CCCC3(CCN(C(=O)c4cccn4C)CC3)C2)cc1,inactive,–
O/N=C/c1cc(Cl)ccc1OCc1cccc2ccccc12,7.08 µM (active),–
Cc1oc(-c2ccccc2F)nc1CSCC(=O)NCc1ccc2c(c1)OCO2,4.47 µM (active),–
CCNc1ncc2nc(-c3ccc(F)cc3)c(=O)n(C[C@H]3CCCO3)c2n1,inactive,–
Fc1ccc(Nc2ccnc(-c3ccccc3C(F)(F)F)n2)cc1,–,-26.8% [at 2.29 µM] (inactive)
CN(C)CCO[C@](C)(c1ccccc1)c1ccccn1,inactive,–
COc1ccc(OC)c2[nH]c(=O)c(CCNC(=O)c3ccc(S(=O)(=O)N(C)C)cc3)cc12,7.94 µM (active),–
CCOC(=O)[C@]1(CC(=O)O)CCCC1=O,–,-6.54% [at 11.4 µM] (inactive)
C#CCn1c(S(=O)(=O)Cc2ccc(OC)cc2)nc(-c2ccccc2)c1-c1ccccc1,2.82 µM (active),–
CCc1cc2c(nc1CC)CCN(CC/C(C)=N/O[C@@H](C)c1cc(-c3c(C)cc(C)cc3C)no1)C2,–,8.77% [at 11.4 µM] (inactive)
CCN1CC=C2C(C#N)=C(N)C(C#N)(C#N)[C@H](c3ccoc3)[C@H]2C1,inactive,–
O=C1CC(N2CCOCC2)C(=O)N1c1cccc(Cl)c1 (centres undefined),inactive,–
C[C@H]1COC(=O)[C@H]2CCCN2C(=O)[C@@H](C)COC(=O)[C@H](Cc2ccccc2)NC1=O,–,13.4% [at 11.4 µM] (inactive)
C[C@@H](O)[C@H]1C(=O)N2C(C(=O)O)=C(S[C@@H]3CN[C@H](C(=O)N(C)C)C3)[C@H](C)[C@H]12,inactive,–
O=C1CC(N2CCN(C(c3ccccc3)c3ccccc3)CC2)C(=O)N1Cc1ccc(N2CCCC2=O)cc1 (centres undefined),7.08 µM (active),–
COc1ccc(-c2noc(N(C)CC(=O)Nc3cccc(C(F)(F)F)c3)n2)cc1,5.01 µM (active),–
NS(=O)(=O)c1cc2c(cc1Cl)=NC(CCC(=O)O)=NS=2(=O)O,–,3.24% [at 11.4 µM] (inactive)
N#CCCn1c(=O)cnc2cnc(OCc3ccccc3)nc21,inactive,–

SMILES,AC50,"activity, negative = inhibition"
Cn1ncc(Cl)c1C(=O)Nc1cccnc1,inactive,–
CCN1/C(=C/c2ccc3cccc(C)c3[n+]2CC)Sc2ccccc21,inactive,–
Nc1cc(=O)[nH]c(N)n1,inactive,–
Oc1ccccc1C1Nc2cccc3cccc(c23)N1,8.91 µM (active),–
COc1ccc(C2=NOC(C(=O)NCCN3CCOCC3)C2)cc1 (centres undefined),inactive,–
C/C(CCN1CCc2nc(-c3ccccc3)c(-c3ccccc3)cc2C1)=N\OC[C@@H](O)[C@@H]1O[C@@H]2OC(C)(C)O[C@@H]2[C@H]1O,–,-8.77% [at 11.4 µM] (inactive)
COc1ccc(Oc2nccc(-c3ccc(F)cc3)c2C#N)cc1,inactive,–
Cc1cccc(CNc2cc(-c3ccccc3Cl)ncn2)c1,–,4.64% [at 2.29 µM] (inactive)
CCN(CC)S(=O)(=O)c1ccc(C(=O)Nc2ncn(Cc3ccccc3)n2)cc1,11.2 µM (active),–
COC(=O)N1CCC2(CCCN(C(=O)Nc3ccc(OC)cc3)C2)CC1,inactive,–
Cc1[nH]n2c(=O)c(C#N)c(-c3ccccc3)nc2c1-c1ccccc1,11.2 µM (active),–
CC(C)(C(=O)c1cccnc1)c1cccnc1,inactive,–
Cc1c(NC(=O)NC(C)N2C(=O)C3C4C=CC(C4)C3C2=O)c(=O)n(-c2ccccc2)n1C (centres undefined),inactive,–
COc1ccc(C(=O)NNC(=S)NC(=O)c2ccco2)cc1,7.08 µM (active),–
Cc1cnc(CNc2ncncc2-c2ccc(C(=O)N(C)C)cc2)cn1,–,26.6% [at 2.29 µM] (inactive)
CC1CCC2(CC1)N=C(N)Nc1nc3ccccc3n12 (centres undefined),inactive,–
COC(=O)N1CCC2(CCCN(Cc3ccccc3)C2)CC1,inactive,–
O=C(N/N=C/c1cccc(OCc2ccccc2)c1)c1cccs1,2.51 µM (active),–
CN(C)CCn1c(=O)n(Cc2ccco2)c(=O)c2c3c(sc21)CCCCC3,14.1 µM (active),–
COC(=O)c1ccc(C(=O)OC)c(NC(=S)N2CCN(c3ccccc3)CC2)c1,6.31 µM (active),–
